These results are taken from ChEMBL document CHEMBL3988442, “University of Dundee, Small-Polar-MMV Screening Library” (2021).

For some of these results: Potency and affinity values are given separately.

Holding throughout (set-up): scale not given: direction of the effect not stated beside the values
Assay [1] concerns the target Protein translocase subunit SecA (Escherichia coli (strain K12)) (UniProt P10408). The experiment in a line: Assay to Identify E. coli SecA ATPase Inhibitors. The format is functional. The note with it: 30 µM.
The target in assay [2] is T1, Ubiquitin-activating enzyme e1, putative (Leishmania donovani (strain BPK282A1)) (UniProt E9BSI1).
T1 sequence (whole entry): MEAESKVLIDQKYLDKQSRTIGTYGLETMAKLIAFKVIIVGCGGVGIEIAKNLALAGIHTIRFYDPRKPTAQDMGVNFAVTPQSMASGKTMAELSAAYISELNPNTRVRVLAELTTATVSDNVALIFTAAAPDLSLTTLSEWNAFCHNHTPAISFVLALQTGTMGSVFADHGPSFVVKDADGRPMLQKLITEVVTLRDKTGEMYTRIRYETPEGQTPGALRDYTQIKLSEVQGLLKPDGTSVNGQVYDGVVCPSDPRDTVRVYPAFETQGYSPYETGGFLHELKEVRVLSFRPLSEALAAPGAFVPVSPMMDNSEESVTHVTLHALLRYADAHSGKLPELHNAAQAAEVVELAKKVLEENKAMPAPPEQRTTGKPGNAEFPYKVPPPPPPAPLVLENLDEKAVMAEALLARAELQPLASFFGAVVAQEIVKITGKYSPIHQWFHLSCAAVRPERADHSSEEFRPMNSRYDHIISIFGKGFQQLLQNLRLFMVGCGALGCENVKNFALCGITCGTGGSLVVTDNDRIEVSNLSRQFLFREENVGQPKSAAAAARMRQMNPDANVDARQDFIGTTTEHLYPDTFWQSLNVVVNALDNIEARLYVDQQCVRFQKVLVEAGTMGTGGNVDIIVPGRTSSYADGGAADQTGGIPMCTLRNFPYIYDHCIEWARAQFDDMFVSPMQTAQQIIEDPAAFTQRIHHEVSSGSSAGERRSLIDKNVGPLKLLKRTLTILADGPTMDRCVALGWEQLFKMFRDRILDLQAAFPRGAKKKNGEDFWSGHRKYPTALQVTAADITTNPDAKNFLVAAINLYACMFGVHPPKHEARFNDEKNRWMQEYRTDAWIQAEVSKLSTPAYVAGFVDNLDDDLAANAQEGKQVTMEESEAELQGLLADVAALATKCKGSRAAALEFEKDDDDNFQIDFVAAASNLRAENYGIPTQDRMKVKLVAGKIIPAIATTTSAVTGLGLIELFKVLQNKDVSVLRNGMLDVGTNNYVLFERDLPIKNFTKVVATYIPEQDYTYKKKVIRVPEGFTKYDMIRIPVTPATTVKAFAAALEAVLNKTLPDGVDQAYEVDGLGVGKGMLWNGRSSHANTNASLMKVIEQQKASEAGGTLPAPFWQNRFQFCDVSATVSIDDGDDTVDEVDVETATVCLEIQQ
The assay is described as follows: Leishmania donovani Ubiquitin Activating Enzyme (LdE1). The format is functional. The note with it: 30 µM.

Assay [3] has as its target AMP-activated protein kinase, AMPK (Homo sapiens) (UniProt P54646+O43741+P54619+Q9UGJ0+Q9Y478+Q13131+Q9UGI9). The experiment in a line: AMP-dependent Kinase enzyme assay. An in vitro enzyme assay that detects ADP turnover that is directly proportional to AMPK activity. This uses naive AMPK that is activated during the assay with MK-8722. Type of assay: functional. Particulars: 30 µM.

The target in assay [4] is Sialic acid-binding Ig-like lectin 9 (Homo sapiens) (UniProt Q9Y336). The experiment in a line: Hs-Siglec9 ALPHAscreen SOP 20170721. The note with it: 10 µM.
For a further assay, the system named is Trypanosoma cruzi. The experiment in a line: Trypanosoma cruzi phosphomannomutase and mannose-1-phosphate guanylyltransferase assay. Type of assay: functional. Particulars: 10 µM.
The target in assay [5] is T2, Arginase-2, mitochondrial (Homo sapiens) (UniProt P78540).
T2 sequence (whole entry): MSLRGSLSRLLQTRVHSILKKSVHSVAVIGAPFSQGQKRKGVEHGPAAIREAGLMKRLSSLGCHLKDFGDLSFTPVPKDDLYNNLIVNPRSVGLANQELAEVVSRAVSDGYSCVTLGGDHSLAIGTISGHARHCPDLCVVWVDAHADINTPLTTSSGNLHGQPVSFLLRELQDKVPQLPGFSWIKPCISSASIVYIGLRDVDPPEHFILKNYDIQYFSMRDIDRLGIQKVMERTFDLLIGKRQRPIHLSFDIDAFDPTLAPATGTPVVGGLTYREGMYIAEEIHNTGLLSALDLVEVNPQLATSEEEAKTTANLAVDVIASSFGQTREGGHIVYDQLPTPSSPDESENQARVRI
The assay is described as follows: in vitro enzyme assay to detect the production of urea directly proportional to the activity of Arginase II. Also: in the data most compounds retested in dose-response had high values. Type of assay: functional. The note with it: 33.3 µM.

The target in assay [6] is T3, Proteasome subunit beta (Trypanosoma cruzi) (UniProt O96673).
T3 sequence (whole entry): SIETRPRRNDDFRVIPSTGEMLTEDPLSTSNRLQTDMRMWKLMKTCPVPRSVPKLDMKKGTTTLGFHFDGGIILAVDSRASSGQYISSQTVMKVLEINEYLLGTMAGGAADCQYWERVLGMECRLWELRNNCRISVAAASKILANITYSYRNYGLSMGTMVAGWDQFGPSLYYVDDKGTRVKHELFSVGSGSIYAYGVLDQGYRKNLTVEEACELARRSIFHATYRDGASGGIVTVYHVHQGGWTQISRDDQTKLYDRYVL
The experiment in a line: Trypanosoma cruzi proteasome chymotrypsin-like activity (TcProtChymo) assay. Also: in the data most compounds retested in dose-response had high values. Type of assay: functional. The note with it: 9.37 µM.

The next assay is filed under the species Homo sapiens. The assay is described as follows: To identify inhibition of the IFN signalling (Jak-Stat) pathway via expression of an eGFP reporter gene under the control of an IFN-stimulated response element (ISRE) containing MxA promoter. The format is functional. The note with it: 30 µM.
Assay [7] has as its target T4, Tyrosyl-tRNA synthetase, putative (Trypanosoma cruzi (strain CL Brener)) (UniProt Q4DSP6).
T4 sequence (whole entry): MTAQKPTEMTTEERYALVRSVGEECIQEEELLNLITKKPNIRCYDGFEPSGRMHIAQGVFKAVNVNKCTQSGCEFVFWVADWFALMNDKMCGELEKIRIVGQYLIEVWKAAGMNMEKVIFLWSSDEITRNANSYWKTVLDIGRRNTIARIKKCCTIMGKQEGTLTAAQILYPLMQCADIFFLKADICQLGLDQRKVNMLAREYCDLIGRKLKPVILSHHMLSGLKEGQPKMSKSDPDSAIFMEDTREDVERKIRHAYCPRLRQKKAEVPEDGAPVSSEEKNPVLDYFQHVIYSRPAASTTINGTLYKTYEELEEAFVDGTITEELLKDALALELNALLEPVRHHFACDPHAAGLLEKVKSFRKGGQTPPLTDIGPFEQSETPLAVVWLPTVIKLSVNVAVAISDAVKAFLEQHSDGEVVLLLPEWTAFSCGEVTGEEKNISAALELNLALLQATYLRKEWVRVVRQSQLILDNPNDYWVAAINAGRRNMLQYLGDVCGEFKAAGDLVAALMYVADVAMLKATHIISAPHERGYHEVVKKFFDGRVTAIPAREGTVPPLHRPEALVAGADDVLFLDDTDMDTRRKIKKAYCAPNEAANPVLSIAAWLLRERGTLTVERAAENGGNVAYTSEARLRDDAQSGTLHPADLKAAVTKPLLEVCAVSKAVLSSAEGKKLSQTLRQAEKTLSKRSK
The experiment in a line: Trypanosoma cruzi tyrosyl tRNA synthetase (TcYRS) _High Tyrosine SOP. Also: in the data most compounds retested in dose-response had high values. The note with it: 30 µM. The format is functional.

In assay [8] the target is T4, Tyrosyl-tRNA synthetase, putative (Trypanosoma cruzi (strain CL Brener)). The experiment in a line: Trypanosoma cruzi tyrosyl tRNA synthetase (TcYRS) SOP. The format is functional. The note with it: 30 µM.
Assay [9] concerns the target Chromo domain-containing protein 1 (Saccharomyces cerevisiae (strain ATCC 204508 / S288c) (Baker's yeast)) (UniProt P32657). The assay is described as follows: ScCHD-1 Enzyme Inhibition Assay. Also: in the data most compounds retested in dose-response had high values. The format is functional. The note with it: 30 µM.

Chain of Chromo domain-containing protein 1 (Saccharomyces cerevisiae (strain ATCC 204508 / S288c) (Baker's yeast)) (P32657 whole entry, the tested form may be a part): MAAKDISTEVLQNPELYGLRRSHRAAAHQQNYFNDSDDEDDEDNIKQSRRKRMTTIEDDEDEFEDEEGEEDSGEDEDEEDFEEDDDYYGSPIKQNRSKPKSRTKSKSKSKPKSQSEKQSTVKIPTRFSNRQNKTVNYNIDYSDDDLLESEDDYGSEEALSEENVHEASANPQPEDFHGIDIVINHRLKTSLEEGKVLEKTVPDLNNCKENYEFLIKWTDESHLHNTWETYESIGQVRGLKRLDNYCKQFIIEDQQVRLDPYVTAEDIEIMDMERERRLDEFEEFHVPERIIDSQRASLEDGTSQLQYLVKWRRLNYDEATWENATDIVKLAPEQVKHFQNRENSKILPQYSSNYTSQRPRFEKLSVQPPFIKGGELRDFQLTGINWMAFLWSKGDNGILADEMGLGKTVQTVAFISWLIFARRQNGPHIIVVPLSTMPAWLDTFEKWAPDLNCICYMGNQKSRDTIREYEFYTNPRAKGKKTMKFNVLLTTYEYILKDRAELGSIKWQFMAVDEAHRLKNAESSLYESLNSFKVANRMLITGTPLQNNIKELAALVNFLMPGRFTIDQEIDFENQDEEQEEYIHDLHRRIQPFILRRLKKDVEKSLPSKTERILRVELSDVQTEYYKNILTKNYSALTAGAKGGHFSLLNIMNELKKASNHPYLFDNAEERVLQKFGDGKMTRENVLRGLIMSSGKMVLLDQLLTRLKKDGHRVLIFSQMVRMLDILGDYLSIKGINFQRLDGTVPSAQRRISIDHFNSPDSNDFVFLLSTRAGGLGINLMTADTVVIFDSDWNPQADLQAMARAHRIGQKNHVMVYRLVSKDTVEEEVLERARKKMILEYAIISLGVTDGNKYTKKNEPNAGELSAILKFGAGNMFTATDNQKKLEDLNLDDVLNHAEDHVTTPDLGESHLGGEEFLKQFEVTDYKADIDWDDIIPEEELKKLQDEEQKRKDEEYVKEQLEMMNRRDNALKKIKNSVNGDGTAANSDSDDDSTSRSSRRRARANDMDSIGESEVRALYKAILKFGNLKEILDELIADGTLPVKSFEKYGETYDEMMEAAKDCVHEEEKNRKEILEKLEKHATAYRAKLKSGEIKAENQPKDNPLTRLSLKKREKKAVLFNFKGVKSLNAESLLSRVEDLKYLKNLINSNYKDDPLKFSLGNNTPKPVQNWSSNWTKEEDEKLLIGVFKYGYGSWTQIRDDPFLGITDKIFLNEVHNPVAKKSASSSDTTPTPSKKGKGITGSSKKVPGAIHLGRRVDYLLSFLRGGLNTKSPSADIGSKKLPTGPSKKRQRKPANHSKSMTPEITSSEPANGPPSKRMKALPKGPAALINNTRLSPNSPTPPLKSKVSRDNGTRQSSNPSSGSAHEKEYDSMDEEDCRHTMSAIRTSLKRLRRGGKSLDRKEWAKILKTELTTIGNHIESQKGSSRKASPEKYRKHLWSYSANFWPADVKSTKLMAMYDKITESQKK
Chain of Protein translocase subunit SecA (Escherichia coli (strain K12)) (P10408 whole entry): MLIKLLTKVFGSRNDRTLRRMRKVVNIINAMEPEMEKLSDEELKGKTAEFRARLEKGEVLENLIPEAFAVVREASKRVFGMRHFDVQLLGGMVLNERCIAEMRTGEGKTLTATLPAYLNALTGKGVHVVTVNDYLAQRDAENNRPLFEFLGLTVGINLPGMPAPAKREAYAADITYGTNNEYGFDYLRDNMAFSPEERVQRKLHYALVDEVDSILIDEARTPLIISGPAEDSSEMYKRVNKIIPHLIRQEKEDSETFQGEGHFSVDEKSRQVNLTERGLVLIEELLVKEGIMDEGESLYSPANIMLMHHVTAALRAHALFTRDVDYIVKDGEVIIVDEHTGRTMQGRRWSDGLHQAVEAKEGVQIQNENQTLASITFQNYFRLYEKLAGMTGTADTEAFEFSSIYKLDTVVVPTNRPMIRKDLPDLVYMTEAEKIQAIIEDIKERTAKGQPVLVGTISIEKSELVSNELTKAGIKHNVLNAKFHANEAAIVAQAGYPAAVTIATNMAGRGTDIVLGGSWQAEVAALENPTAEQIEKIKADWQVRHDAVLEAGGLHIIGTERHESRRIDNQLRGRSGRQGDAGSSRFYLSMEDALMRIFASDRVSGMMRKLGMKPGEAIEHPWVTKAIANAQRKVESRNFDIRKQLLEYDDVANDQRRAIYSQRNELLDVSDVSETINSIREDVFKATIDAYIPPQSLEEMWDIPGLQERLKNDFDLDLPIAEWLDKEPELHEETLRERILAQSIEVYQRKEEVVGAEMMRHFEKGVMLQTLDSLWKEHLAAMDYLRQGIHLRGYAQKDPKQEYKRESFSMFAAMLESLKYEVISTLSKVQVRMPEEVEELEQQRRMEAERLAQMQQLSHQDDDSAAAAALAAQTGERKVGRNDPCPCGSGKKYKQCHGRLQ
Chain of Sialic acid-binding Ig-like lectin 9 (Homo sapiens) (Q9Y336 whole entry): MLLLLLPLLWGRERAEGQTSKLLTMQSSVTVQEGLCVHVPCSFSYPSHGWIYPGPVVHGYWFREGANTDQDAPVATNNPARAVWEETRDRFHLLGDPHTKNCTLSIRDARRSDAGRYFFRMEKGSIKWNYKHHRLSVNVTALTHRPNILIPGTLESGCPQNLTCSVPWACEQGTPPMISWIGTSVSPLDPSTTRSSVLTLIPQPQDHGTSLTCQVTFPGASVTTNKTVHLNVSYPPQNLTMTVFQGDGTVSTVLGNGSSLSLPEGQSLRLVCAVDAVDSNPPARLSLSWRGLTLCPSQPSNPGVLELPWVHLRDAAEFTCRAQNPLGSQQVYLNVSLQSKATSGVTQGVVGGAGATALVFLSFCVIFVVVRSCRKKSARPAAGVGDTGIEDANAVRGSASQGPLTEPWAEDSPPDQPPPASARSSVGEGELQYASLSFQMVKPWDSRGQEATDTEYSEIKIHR

Regarding `Cc1cc(C)n(CC2CN(Cc3cscn3)CCO2)n1` (stereo unspecified), the Percent Effect in assay [1] was -2.86%; in assay [2] it was 23.7%; in [3], -2.52%; in [4], -2.39%; in the assay on Trypanosoma cruzi, 2.63%; in assay [5], -0.383%. Also, the Percent Effect in [6] was 27.2%; in the assay listed under Homo sapiens, -6.47%; in [7] it was 7.35%; in assay [8], 21.9%; in [9] it was -11.6%.

`CC(CNC(=O)N1CCN(CC(F)F)CC1)Cc1cccs1` (stereo unspecified): the Percent Effect in assay [1] was -7.32%; in assay [2], 2.7%; in assay [3] it was 3.08%; in assay [4], 1.71%; with Trypanosoma cruzi it was -1.17%; in assay [5] it was 2.08%. In addition, the Percent Effect was 6.34% in [6]; -5.03% in the assay listed under Homo sapiens; 8.91% in assay [7]; 1.22% in assay [8]; -2.29% in [9].

Regarding `CCS(=O)(=O)CC(=O)NC(c1ccc(F)cc1)C1CCCC1` (stereo unspecified), the Percent Effect is -5.43% in [1]; 0% in [2]; 132% in [3]; 2.49% in assay [4]; -4.58% in the assay with Trypanosoma cruzi; -2.37% in assay [5]. Further, the Percent Effect in assay [6] is 17%; in the assay filed under Homo sapiens it was 6.16%; in [7] it was 3.19%; in [8] it was 5.2%; in assay [9] it was -4.36%.

`CCCn1nccc1C(=O)N1CCCN(CCCc2ccccc2)CC1`: the Percent Effect in [1] was -5.36%; in assay [2], 11%; in [3], -4.71%; in assay [4], 8.5%; with Trypanosoma cruzi, 7.14%; in assay [5], -4.79%. In addition, the Percent Effect in [6] was 16.2%; in the assay filed under Homo sapiens it was 4.05%; in assay [7] it was 7.29%; in [8] it was 8.64%; in assay [9] it was -1.42%.

Consider `Cc1nsc(N2CCCN(c3nc(C4CC4)ns3)CC2)n1`, for which the Percent Effect in [1] was -2.5%; in assay [2], 11%; in assay [3] it was 9.09%; in assay [4], 5.05%; with Trypanosoma cruzi it was 4.9%; in assay [5] it was 19.1%. Moreover, the Percent Effect in assay [6] was 10.1%; in the assay filed under Homo sapiens, 5.1%; in [7] it was 1.07%; in [8] it was 5%; in assay [9] it was -4.56%.

On to `CCNC(=O)[C@@H]1C[C@@H](NC(=O)Cc2ccccn2)CN1CCCSC`, for which the Percent Effect is -5.92% in assay [1]; 0% in [2]; 1.44% in [3]; -0.868% in assay [4]; -4.37% in the assay with Trypanosoma cruzi; -1.2% in assay [5]. The Percent Effect in assay [6] was 6.42%; in the assay listed under Homo sapiens it was 5.01%; in [7] it was 0%; in assay [8], -3.7%; in assay [9], 0.131%.

For `Cc1ccccc1CSc1nc(N)cc(N2C[C@H](O)[C@@H](N(C)C)C2)n1`, the Percent Effect in [1] is -8.01%; in assay [2], 5.41%; in [3] it was -13.8%; in [4], 0.783%; with Trypanosoma cruzi, 1.07%; in [5], 1.24%. For the same compound, the Percent Effect in [6] is 12.6%; in the assay listed under Homo sapiens, 5.8%; in assay [7], 8.6%; in [8], 18.5%; in assay [9], -3.84%.

Consider `CC(C)c1n[nH]c(C2CN(C(=O)CCCn3cccn3)CCO2)n1` (stereo unspecified), for which the Percent Effect in assay [1] is 0.0152%; in assay [2], -6.94%; in [3], -4.76%; in assay [4] it was -7.03%; with Trypanosoma cruzi, -2.43%; in [5] it was 2.21%. Besides, the Percent Effect in assay [6] is 11.6%; in the assay listed under Homo sapiens, -1.34%; in assay [7], -1.05%; in assay [8], 0%; in [9] it was 0.954%.

Take `Cc1cnc(CN(C)C2CCN(CC(=O)Nc3nncs3)C2)o1` (stereo unspecified): the Percent Effect is -0.539% in [1]; 22.8% in assay [2]; -11% in [3]; -8.69% in assay [4]; -2.74% in the assay on Trypanosoma cruzi; 1.14% in assay [5]. The Percent Effect was 5% in [6]; 5.59% in the assay filed under Homo sapiens; 12.3% in assay [7]; 21.5% in assay [8]; -9.12% in assay [9].

Turning to `CC(=O)N1CCCC1c1nccc(C)n1` (stereo unspecified), the Percent Effect in assay [1] was -4.82%; in assay [2], 8%; in assay [3] it was 9.75%; in assay [4] it was 7.48%; in the assay with Trypanosoma cruzi, -0.984%; in assay [5], 3.5%. The Percent Effect in assay [6] is 4.67%; in the assay listed under Homo sapiens, 3.01%; in assay [7], 3.19%; in assay [8], 11.5%; in assay [9], -1.52%.

Regarding `CN(Cc1ccco1)Cc1cncc2c1CCN(c1ncccn1)C2`, the Percent Effect in assay [1] was -0.988%; in assay [2], 8%; in assay [3] it was -6.54%; in assay [4], -2.14%; in the assay on Trypanosoma cruzi it was 3.86%; in assay [5] it was -48.6%. The Percent Effect in assay [6] was 14.9%; in the assay filed under Homo sapiens, -4.67%; in [7], -1.04%; in [8], 2.5%; in assay [9], -2.02%.
